In experiment [1] the target is Sentrin-specific protease 8 (Homo sapiens) (UniProt Q96LD8). The experiment can be described thus: SENP8 protease inhibitors, retest, confirmation, biochemical, luminescence, single concentration (AID 488912;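 active = mean inhibition across replicates above about 50%, limit read from the data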). The note with it: Recombinant SENP8, Z-RLRGG-aminoluciferin luminescence, 60 min; at 12.5 µM; active compounds read high.
Experiment [2] addresses Sentrin-specific protease 6 (Homo sapiens) (UniProt Q9GZR1). Nature of the experiment: SENP6 protease inhibitors, confirmation, biochemical, luminescence, single concentration (AID 488915). The note with it: recombinant SENP6, Z-RLRGG-aminoluciferin luminescence; at 12.5 µM; active compounds read high.
For experiment [3], the target named is Sentrin-specific protease 7 (Homo sapiens) (UniProt Q9BQF6). Nature of the experiment: SENP7 protease inhibitors, retest, confirmation, biochemical, luminescence, single concentration (AID 488917). The note with it: recombinant SENP7, Z-RLRGG-aminoluciferin luminescence, 40 min; at 12.5 µM; active compounds read high.
The target in a further experiment is Caspase-3 (Homo sapiens) (UniProt P42574). Nature of the experiment: caspase-3 protease inhibitors, confirmation, selectivity assay for SENP inhibitor project, biochemical, single concentration (AID 488918;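 active = mean inhibition above about 50%, limit read from the data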;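 note: plate controls were enzyme with DMSO for no effect and wells without caspase-3 for full effect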). The note with it: purified caspase-3, Z-DEVD-aminoluciferin luminescence, 60 min; at 12.5 µM; active compounds read high.
A short description of experiment [4]: luciferase luminescence interference by compounds, confirmation, artefact control for SENP inhibitor project, biochemical, single concentration, SENP8 reaction pre-completed (AID 488919;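 active = mean inhibition above about 50% when retested at one dose, limit read from the data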;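 note: plate controls were DMSO wells with completed reaction for no effect and substrate without enzyme for full effect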). The settings on record: Pre-incubated SENP8/Z-RLRGG-aminoluciferin, at 12.5 µM, active compounds read high.

Each structure is given as a SMILES string. The list shows a part of the results. A number with no mark means an inactive call. Active and inactive are the calls of the source.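 Rule for the calls, unless noted: active = mean inhibition above about 50% in the one-dose retest (limit read from the data); inactive = the rest.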

Chain of Caspase-3 (Homo sapiens) (P42574 28-227 limits assumed): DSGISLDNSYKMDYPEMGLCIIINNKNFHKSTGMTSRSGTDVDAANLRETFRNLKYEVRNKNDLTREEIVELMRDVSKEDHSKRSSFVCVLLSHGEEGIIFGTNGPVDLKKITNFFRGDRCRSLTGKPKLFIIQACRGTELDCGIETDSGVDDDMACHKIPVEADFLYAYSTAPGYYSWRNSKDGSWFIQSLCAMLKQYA
Chain of Sentrin-specific protease 8 (Homo sapiens) (Q96LD8 whole entry, looked up): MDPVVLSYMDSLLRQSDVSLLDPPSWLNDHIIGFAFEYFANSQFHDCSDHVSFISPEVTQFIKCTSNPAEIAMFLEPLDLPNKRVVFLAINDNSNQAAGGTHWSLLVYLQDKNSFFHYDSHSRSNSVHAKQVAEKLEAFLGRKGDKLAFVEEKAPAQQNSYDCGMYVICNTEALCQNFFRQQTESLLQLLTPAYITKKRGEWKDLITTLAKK
Chain of Sentrin-specific protease 6 (Homo sapiens) (Q9GZR1 628-1112 limits assumed): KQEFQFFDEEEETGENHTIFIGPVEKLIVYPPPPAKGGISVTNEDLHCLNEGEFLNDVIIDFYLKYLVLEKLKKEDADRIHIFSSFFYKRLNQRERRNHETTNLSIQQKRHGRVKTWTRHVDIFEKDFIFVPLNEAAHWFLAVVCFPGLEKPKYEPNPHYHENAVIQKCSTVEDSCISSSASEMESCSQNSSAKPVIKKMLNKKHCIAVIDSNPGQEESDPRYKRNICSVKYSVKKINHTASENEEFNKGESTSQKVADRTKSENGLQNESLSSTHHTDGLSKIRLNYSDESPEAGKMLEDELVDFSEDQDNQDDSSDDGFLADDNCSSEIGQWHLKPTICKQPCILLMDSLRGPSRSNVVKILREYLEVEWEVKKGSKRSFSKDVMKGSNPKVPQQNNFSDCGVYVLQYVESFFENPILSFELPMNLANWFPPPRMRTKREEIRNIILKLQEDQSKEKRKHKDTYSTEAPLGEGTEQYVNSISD
Chain of Sentrin-specific protease 7 (Homo sapiens) (Q9BQF6 706-1050 limits assumed): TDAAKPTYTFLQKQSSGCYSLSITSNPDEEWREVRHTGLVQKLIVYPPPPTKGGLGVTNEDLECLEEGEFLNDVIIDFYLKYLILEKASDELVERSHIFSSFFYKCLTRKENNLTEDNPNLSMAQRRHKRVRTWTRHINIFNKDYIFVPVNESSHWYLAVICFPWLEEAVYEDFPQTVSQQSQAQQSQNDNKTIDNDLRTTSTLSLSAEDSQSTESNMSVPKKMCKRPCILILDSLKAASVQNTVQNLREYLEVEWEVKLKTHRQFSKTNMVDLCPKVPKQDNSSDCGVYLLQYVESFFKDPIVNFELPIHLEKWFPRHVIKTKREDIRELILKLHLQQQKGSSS

By inhibition is commonly meant the drop in the measured response relative to a control, in per cent. `CCOC(=O)c1cccc(NC(=O)c2ccc(F)cc2F)c1`: the inhibition was 54% (active) in experiment [1]; 48.2% in experiment [2]; 75.9% (active) in experiment [3]; 67.9% (active) with Caspase-3 (Homo sapiens); 59.7% (active) in experiment [4].

As to `O=C(Nc1cccnc1Cl)c1cc(-c2ccccc2O)on1`, the inhibition in experiment [1] was 8.6%; in experiment [2] it was 17.8%; in experiment [3] it was 16.2%; in the experiment with Caspase-3 (Homo sapiens) it was 8%; in experiment [4], 1.6%.

As to `N/C(=N\OC(=O)c1ccc2c(c1)OCO2)c1ccc(Br)cc1`, the inhibition was -7.4% in experiment [1]; 15.2% in experiment [2]; 11.9% in experiment [3]; 17.8% in the experiment with Caspase-3 (Homo sapiens); 3.3% in experiment [4].

With `Oc1cccc2ccc(/C=C/c3ccc(Br)s3)nc12`, the inhibition was 31.2% in experiment [1]; 63.9% (active) in experiment [2]; 52.2% (active) in experiment [3]; 59.9% (active) with Caspase-3 (Homo sapiens); 9.6% in experiment [4].

`COc1cccc(-c2nc3cc(C)ccc3o2)c1`: the inhibition in experiment [1] was 96.1% (active); in experiment [2], 99.2% (active); in experiment [3], 102% (active); with Caspase-3 (Homo sapiens), 96.9% (active); in experiment [4], 94.2% (active).

On to `Cc1cccc(/C=N/NC(=O)CNc2cccc3ccccc23)n1`, for which the inhibition in experiment [1] is 13.1%; in experiment [2], 12.9%; in experiment [3] it was 3.9%; with Caspase-3 (Homo sapiens) it was -0.3%; in experiment [4], 1.6%.

On to `Cc1cccc(NC(=O)COc2ccc(Br)cc2C)n1`, for which the inhibition in experiment [1] is 1%; in experiment [2] it was 50%; in experiment [3] it was 7.4%; with Caspase-3 (Homo sapiens) it was 20.8%; in experiment [4], 11.1%.

On to `COc1ccc(-n2ncc3c(SCC(=O)NNC(C)=O)ncnc32)cc1`, for which the inhibition in experiment [1] was 11.5%; in experiment [2] it was 48.8%; in experiment [3], 11.2%; in the experiment with Caspase-3 (Homo sapiens), 51.3% (active); in experiment [4], 5.9%.

With `COc1ccc(C(=O)COC(=O)c2ccc([N+](=O)[O-])s2)cc1OC`, the inhibition in experiment [1] is 4.2%; in experiment [2], 46.8%; in experiment [3] it was 7.5%; with Caspase-3 (Homo sapiens), 14.1%; in experiment [4], 6.4%.

For the molecule `Fc1ccc2nc(N3CCCCC3)sc2c1`, the inhibition in experiment [1] is 7.7%; in experiment [2], 78.8% (active); in experiment [3], 97.3% (active); in the experiment with Caspase-3 (Homo sapiens), 80.5% (active); in experiment [4] it was 18.4%.

As for `CSC1=N/C(=C\C=C\c2cccs2)C(=O)S1`, the inhibition in experiment [1] is 69.4% (active); in experiment [2], 75.6% (active); in experiment [3] it was 85.3% (active); in the experiment with Caspase-3 (Homo sapiens), 68.1% (active); in experiment [4] it was 52.2% (active).

On to `CNc1nc(Nc2ccc(C)c(Cl)c2)nc(N)c1[N+](=O)[O-]`, for which the inhibition in experiment [1] is 97.8% (active); in experiment [2] it was 98.7% (active); in experiment [3], 103% (active); with Caspase-3 (Homo sapiens), 96.9% (active); in experiment [4], 18.3%.

For `O=C(Nc1ccc(Cl)cc1)c1ccsn1`, the inhibition in experiment [1] is 49.7%; in experiment [2], 46.8%; in experiment [3], 78.1% (active); in the experiment with Caspase-3 (Homo sapiens), 60.3% (active); in experiment [4] it was 51.9% (active).

On to `Cc1cccc(NC(=O)c2ccc3ccccc3n2)n1`, for which the inhibition in experiment [1] is 76.6% (active); in experiment [2], 76.1% (active); in experiment [3] it was 93.6% (active); with Caspase-3 (Homo sapiens), 65.2% (active); in experiment [4] it was 51.2% (active).

Regarding `O=c1oc2cc(O)ccc2cc1-c1ccc(F)cc1`, the inhibition in experiment [1] is 98.4% (active); in experiment [2], 99.7% (active); in experiment [3], 103% (active); with Caspase-3 (Homo sapiens), 98.2% (active); in experiment [4] it was 95.4% (active).

As to `O=C1C(=O)N(CCCN2CCOCC2)C(c2ccc([N+](=O)[O-])cc2)/C1=C(\O)c1ccc2c(c1)OCCO2` (stereo not given), the inhibition in experiment [1] is -13.1%; in experiment [2] it was -8.9%; in experiment [3], -9%; in the experiment with Caspase-3 (Homo sapiens), -4.4%; in experiment [4], -12.5%.

Consider `Cc1sc(NC(=O)c2ccc3ncsc3c2)c(C(N)=O)c1C`, for which the inhibition is -15.3% in experiment [1]; -7.6% in experiment [2]; -2.8% in experiment [3]; 3.3% in the experiment with Caspase-3 (Homo sapiens); -10.5% in experiment [4].

As to `CC(=O)Nc1ccc(/C=N/NC(=O)c2cccs2)cc1`, the inhibition in experiment [1] was 31.2%; in experiment [2], 34%; in experiment [3], 78.5% (active); with Caspase-3 (Homo sapiens) it was 82.4% (active); in experiment [4] it was 58.1% (active).

Take `CC(=NCc1ccco1)c1c(C(F)(F)F)[nH]n(-c2nc3ccccc3s2)c1=O`: the inhibition was 91.7% (active) in experiment [1]; 91.9% (active) in experiment [2]; 99.8% (active) in experiment [3]; 98.1% (active) in the experiment with Caspase-3 (Homo sapiens); 89.3% (active) in experiment [4].

For `N=c1c2c3c(sc2nc2n1CCCCC2)CCCC3`, the inhibition is 10.9% in experiment [1]; 8.4% in experiment [2]; 10.6% in experiment [3]; 11.1% with Caspase-3 (Homo sapiens); 11.6% in experiment [4].

Turning to `Cc1cccc(-c2noc(-c3ccc(F)cc3)n2)c1`, the inhibition is 63.5% (active) in experiment [1]; 69.8% (active) in experiment [2]; 89.5% (active) in experiment [3]; 80.6% (active) with Caspase-3 (Homo sapiens); 61.4% (active) in experiment [4].

With `CC1=NN(C(N)=S)C(=O)C1N=Nc1cc(Cl)ccc1Cl` (stereo not given), the inhibition in experiment [1] is -5.4%; in experiment [2], -1.7%; in experiment [3], 1.9%; in the experiment with Caspase-3 (Homo sapiens) it was -1.2%; in experiment [4], 1.2%.

Turning to `O=c1c(-c2ccccc2)coc2cc(O)ccc12`, the inhibition in experiment [1] was 61.7% (active); in experiment [2], 60.2% (active); in experiment [3] it was 88.2% (active); with Caspase-3 (Homo sapiens), 85.9% (active); in experiment [4], 74.8% (active).

As to `O=C(O)c1ccc2c3c(cccc13)C(=O)N(OS(=O)(=O)c1ccccc1)C2=O`, the inhibition in experiment [1] is 36.6%; in experiment [2] it was 29.2%; in experiment [3], 68.5% (active); in the experiment with Caspase-3 (Homo sapiens), 10.4%; in experiment [4], 53.8% (active).

On to `Cc1ccc(/C=N/NC(=O)c2cc3ccccc3cc2O)o1`, for which the inhibition in experiment [1] was 67% (active); in experiment [2] it was 65.9% (active); in experiment [3], 89.2% (active); with Caspase-3 (Homo sapiens), 76.8% (active); in experiment [4], 77.6% (active).

With `Oc1ccc(N=Nc2nccs2)c(O)c1`, the inhibition in experiment [1] is 82.3% (active); in experiment [2] it was 80.3% (active); in experiment [3] it was 93.9% (active); in the experiment with Caspase-3 (Homo sapiens), 90.8% (active); in experiment [4], 82.8% (active).

For `CCOc1ccc(C(=O)Nc2cccc(SC)c2)cc1`, the inhibition was -21.9% in experiment [1]; 80.1% (active) in experiment [2]; 96.7% (active) in experiment [3]; 76.3% (active) with Caspase-3 (Homo sapiens); 85.8% (active) in experiment [4].

On to `O=C(Nc1cccc([N+](=O)[O-])c1)c1ccc2c(c1)OCO2`, for which the inhibition in experiment [1] was 29.3%; in experiment [2] it was 38.2%; in experiment [3], 88% (active); with Caspase-3 (Homo sapiens), 65.1% (active); in experiment [4], 9.5%.

As to `CCc1noc(C)c1C(=O)Nc1nc2ccc(OC)cc2s1`, the inhibition in experiment [1] is 45.2%; in experiment [2], 42.8%; in experiment [3] it was 78.3% (active); in the experiment with Caspase-3 (Homo sapiens) it was 58.3% (active); in experiment [4], 19.6%.

Consider `c1ccc(CN=C2Nc3ccccc3CS2)nc1`, for which the inhibition in experiment [1] is 48.6%; in experiment [2], 41.9%; in experiment [3], 74.7% (active); in the experiment with Caspase-3 (Homo sapiens), 76.5% (active); in experiment [4], 57.5% (active).

On to `O=C(Nc1ccc(C(=O)O)c(O)c1)c1ccccc1`, for which the inhibition in experiment [1] is 73% (active); in experiment [2], 73.7% (active); in experiment [3] it was 94.9% (active); in the experiment with Caspase-3 (Homo sapiens) it was 93.7% (active); in experiment [4] it was 82.8% (active).

`O=c1c2ccccc2ncn1/N=C/c1ccccc1`: the inhibition in experiment [1] was 2.5%; in experiment [2] it was 80.2% (active); in experiment [3], 97% (active); in the experiment with Caspase-3 (Homo sapiens) it was 86.6% (active); in experiment [4], 69% (active).

Take `Cc1ccc(NC(=O)c2sccc2C)cc1[N+](=O)[O-]`: the inhibition in experiment [1] was 78% (active); in experiment [2], 77.5% (active); in experiment [3], 95.7% (active); with Caspase-3 (Homo sapiens), 81% (active); in experiment [4], 82.6% (active).

As for `Cc1ccc(OC(=O)c2cc3ccccc3o2)cc1`, the inhibition in experiment [1] was 50.7% (active); in experiment [2], 51.4% (active); in experiment [3], 90.8% (active); in the experiment with Caspase-3 (Homo sapiens), 46.9%; in experiment [4], 64.7% (active).

As to `O=C(Nc1ncc([N+](=O)[O-])s1)C1COc2ccccc2O1` (stereo not given), the inhibition in experiment [1] is 98.8% (active); in experiment [2], 99.8% (active); in experiment [3], 103% (active); with Caspase-3 (Homo sapiens) it was 98.4% (active); in experiment [4] it was 48.6%.

For the molecule `CCCCCc1ccc(-c2ccc(C(=O)O)cc2)nc1`, the inhibition is -2.1% in experiment [1]; 54.7% (active) in experiment [2]; 76.9% (active) in experiment [3]; 9.2% with Caspase-3 (Homo sapiens); 63.9% (active) in experiment [4].

For `C/C(=N\Nc1nc2ccccc2[nH]1)c1cccs1`, the inhibition in experiment [1] was 49.6%; in experiment [2], 49.2%; in experiment [3] it was 81.2% (active); in the experiment with Caspase-3 (Homo sapiens) it was 63.1% (active); in experiment [4], 61.7% (active).

On to `CCc1ccc(NC(=O)C(=O)NNC(=O)c2cccs2)cc1`, for which the inhibition in experiment [1] is 58.4% (active); in experiment [2], 73.4% (active); in experiment [3], 93.2% (active); in the experiment with Caspase-3 (Homo sapiens) it was 89.9% (active); in experiment [4], 5.2%.

`COc1cc(C#Cc2ccc3cc(CCCO)oc(=O)c3c2)cc(OC)c1`: the inhibition in experiment [1] was 56.9% (active); in experiment [2], 72.2% (active); in experiment [3], 86.6% (active); with Caspase-3 (Homo sapiens), 42.7%; in experiment [4], 15.2%.

These data come from PubChem BioAssay.
